# Source: PubChem (National Center for Advancing Translational Sciences (NCATS))
# Caspase-7 inhib: blocks human caspase-7 allosterically or competitively. P55210. recombinant caspase-7, Ac-DEVD-AFC fluorescence rate. Potency, µM (doses to about 57.5 µM), for the others: at the highest dose activity change, negative = inhibition, usual class: inhibitors. 75,000 compounds, 0.02% hits. AID 889; active means well fitted inhibition curve with a large enough effect in the main read-out, with a control signal flat, not every such curve was filed as active; inconclusive means small, poorly fitted or top-dose-only effect, or a change in a side signal; further: % of control where 0% means no effect
# Luciferase inh: blocks Photinus pyralis firefly luciferase activity. P08659. purified firefly luciferase, luminescence, 8 min. Potency, µM (series often up to 57.1 µM), for the others: at the highest dose activity change, negative = inhibition, hits mostly inhibitors. 72,000 compounds, 2.2% hits. AID 411; further: on the % scale 0 is the no-effect control and ±100 the full control effect; nearly all actives have a fitted effect of over 40% in size
#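 Luminescence read-out after 8 min at room temperature; enzyme reaction used luciferin plus 10 uM ATP (linear range) in imidazole buffer pH 7.2 with KCl, MgCl2, Tween 20 and BSA. Each sample was run as a titration.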
# Tau filament bind: binds recombinant human tau filaments; P10636; recombinant tau filaments, thioflavin S fluorescence, 15 h; filaments grown with octadecylsulfate alongside compound; Potency, µM (highest dose often 57.1 µM), for inactives: at the highest dose activity change, negative = inhibition; 71,000 compounds, 2% hits;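 further: on the % scale 0 is the no-effect control and ±100 the full control effect; actives lower thioflavin S fluorescence by blocking filaments or displacing dye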
#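 Assay mix: 1 uM His-tagged tau, 30 uM sodium octadecylsulfate, thioflavine S dye in HEPES/NaCl/DTT buffer. Compound is added prior to the inducer. Fluorescence after 15 h at 37 C.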
# Casp1 inh: blocks human caspase-1 allosterically or competitively; P29466; Potency, µM (series often up to 57.5 µM), for inactives: at the top dose activity change, negative = inhibition, actives largely listed as inhibitors; 75,000 compounds, 0.03% hits; Caspase-1 enzyme, Ac-WEHD-AFC fluorogenic rate;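 further: plate controls were vehicle for no effect and no substrate for full effect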
# Bst PK mod: alters activity of Bacillus stearothermophilus pyruvate kinase; purified pyruvate kinase, luminescence ATP production; ribose 5-phosphate activator present at AC10; 51,000 compounds, 1.2% hits; Potency, µM; in the data active means potency below about 11 µM; inconclusive means mostly about 12 µM to 25 µM;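 the screen sought inhibitors and activators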;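 further: scaled between full activation by ribose 5 phosphate and full inhibition by luteolin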
# Numbers without * were called inactive; i = inactive; u = inconclusive; x = not tested or not shown; [ ] = another dose, or the depositor's remark. An excerpt weighted towards active compounds, which were near 4% of everything screened. Unless noted, the call rests on the fitted dose curve; in most records, active means well fitted curve in the direction sought with a large enough effect; inconclusive means small, poorly fitted or top-dose-only effect, or another doubt; inactive means no such curve, though single readings can be large; an effect the other way counts as inactive or inconclusive. Potency means the concentration at half of the fitted maximal effect.
SMILES,Caspase-7 inhib,Luciferase inh,Tau filament bind,Casp1 inh,Bst PK mod
COc1ccc(OC)c2c(=S)c3ccccc3[nH]c12,u,3%,13µM*,x,x
COc1cccc(-c2nc(-c3ccc(NC(=O)c4cccnc4)cc3)no2)c1,0%,1%,14%,0%,>57
Cc1ccccc1Nc1nc(CSc2nnc(-c3ccoc3C)n2C)cs1,-23%,25µM*,u,-5%,x
CCOc1ccc(NCC(=O)Nc2ccc(C)cc2C)cc1,0%,2%,32µM*,1%,>57
Cc1ccc(NC(=O)NCCCN2CCOCC2)cc1,0%,0%,-9%,1%,>57
CCC(C)n1cnc2c(c1=O)c1nc3ccccc3nc1n2-c1ccc2c(c1)OCCO2 (centres undefined),-4%,1%,-10%,-7%,>57
COc1ccc2nc(SCc3nc(N)nc(Nc4ccccc4)n3)[nH]c2c1,-1%,13µM*,-4%,-3%,x
O=C1c2cc([N+](=O)[O-])ccc2-c2ccc3c4ccc5c6c(ccc(c7ccc1c2c73)c64)C(=O)c1cc([N+](=O)[O-])ccc1-5,-23%[11.5 µM],-3%[11.4 µM],1.6µM*,-4%[11.5 µM],x
c1coc(-c2nnc(-c3ccc4c(c3)OCO4)o2)c1,-15%,10µM*,-11%,-1%,x
Cc1ccc2nc(-c3ccccc3)cn2c1,-6%,0.25µM*,-4%,1%,0.39*
CCC/C=C(\CCC)C(NC(=O)CCc1ccccc1)c1ccc(C(F)(F)F)cc1 (centres undefined),-1%,x,0%,0%,x
COc1ccc(-c2noc(C)c2-c2ccc3ccccc3n2)c(O)c1,-5%,-37%,16µM*,-5%,i
O=c1cc(-c2ccccc2)oc2cc(O)cc(O)c12,-3%,13µM*,-19%[25.6 µM],1%,x
CC(C)C[C@@H](CC(=O)N[C@@H](CCC(=O)O)CC(=O)O)NC(=O)[C@@H]1CCCC[C@H]1NC(=O)C[C@H](CCCN)NC(=O)C[C@H](Cc1ccccc1)NC(=O)[C@@H]1CCCC[C@H]1N,x,x,-3%,x,x
COc1ccccc1CNc1cc(-c2c(C)noc2C)ncn1,-2%,0%[2.29 µM],1%,0%,x
COc1cc2nc3c(c([Si](C)(C)C(C)(C)C)c2cc1OC)Cn1c-3cccc1=O,0%,x,-15%,2%,x
COc1ccc(C2Oc3cc(OC)cc(OC)c3CC2O)cc1 (centres undefined),-1%,x,x,-1%,x
COc1nc(-c2ccccc2)ccc1-c1noc(-c2cccs2)n1,-8%,-2%,87%,-6%,>57
O=C(Cn1c(-c2ccccc2)noc1=O)Nc1ccc(N2CCCCCC2)cc1,-2%,-6%,13µM*,-1%,>57
CCN(CC)Cc1cc(Nc2ccnc3cc(Cl)ccc23)ccc1O,-1%[25.7 µM],6%[25.5 µM],3.2µM*,3%[25.7 µM],x
CN(Cc1ccco1)c1ccnc(-c2cccc(C#N)c2)n1,-8%,-2%[2.29 µM],20%,-3%,x
CNc1cc(-c2ccccc2C(F)(F)F)ncn1,-2%,-12%[2.29 µM],-5%,-4%,x
CCN1CCN(Cc2ccc(NC(=O)Nc3ccccc3Cl)cc2)CC1,1%,16µM*,-9%,0%,x
O=C(Nc1cnc2ccccc2c1)c1ccco1,2%,20µM*,-11%,1%,i
COc1ccccc1CNc1ccc(N2CCCCC2)cc1,0%,-14%,10µM*,-5%,>57
SMILES,Caspase-7 inhib,Luciferase inh,Tau filament bind,Casp1 inh,Bst PK mod
COC(=O)NC(c1ccc(F)cc1)C(C(C)=O)C(=O)OC (centres undefined),2%[11.5 µM],x,x,0%[11.5 µM],x
O=C(CCc1ccc(O)cc1)c1c(O)cc(O)cc1O[C@@H]1O[C@@H](CO)[C@@H](O)[C@@H](O)[C@H]1O,x,0%[11.4 µM],u,x,x
CCc1nnc2n1N=C(c1ccc(-c3ccc(Cl)cc3Cl)o1)CS2,-4%,0%,25µM*,2%,>57
c1ccc(CNc2ncnc3ccc(-c4ccoc4)cc23)cc1,-11%,-1%[2.29 µM],-20%,-3%,x
Cc1nc(Nc2nc(-c3ccccc3)cc(=O)[nH]2)nc2ccccc12,-3%,10µM*,103%,-3%,5.1*
O=c1cc(-c2ccccc2)oc2cccc(O)c12,-3%,x,x,0%,x
O=C(c1csnn1)N1CCC2(CCCN(Cc3ccccc3)C2)CC1,-1%,2%[11.4 µM],2%,-2%,x
O=C(Nc1cccc(Cl)c1)Nc1ccc2c(c1)OCO2,-4%,16µM*,13µM*,-1%,x
O=C(COc1ccccc1Cl)N1CCN(c2ncccn2)CC1,-1%,0%,4%,3%,>57
N[C@H](CCCC(=O)O)C(=O)O,-2%,-11%,-8%,-1%,x
c1csc(CNc2nc(-c3ccoc3)nc3ccccc23)c1,-6%,-2%[2.29 µM],25µM*,-6%,x
Oc1ccc(N=Cc2ccc(O)c(O)c2)cc1,-26%,-15%,6.3µM*,-18%,x
N[C@@H](CNO)C(=O)O,1%[11.5 µM],2%[11.4 µM],-7%[11.4 µM],0%[11.5 µM],x
FC(F)(F)c1ccccc1-c1cc(NCCN2CCOCC2)ncn1,-2%,0%[2.29 µM],-2%,0%,x
COc1ccc(NC(=O)c2oc3ccccc3c2NC(=O)C(C)(C)C)cc1,-3%,-10%,13µM*,-4%,i
Cc1cccn2cc(CNc3ccccc3)nc12,0%,-18%,-2%,0%,>57
COc1ccc(NC(=O)Nc2cccs2)cc1OC,-9%,25µM*,136%,-6%,i
CN(C)c1ccc(C2=NOC(CN3C(=O)c4ccccc4S3(=O)=O)C2)cc1 (centres undefined),-7%,16µM*,u,-1%,x
N=C(N)SCCc1ccc(OCc2ccc([N+](=O)[O-])cc2)cc1,1%,2%,32µM*,3%,x
COC(=O)NC(CC(C)=O)c1ccc(F)cc1 (centres undefined),-2%[11.5 µM],x,x,-8%[11.5 µM],x
C[N+](C)(N)CCC[N+](C)(C)N,0%[11.5 µM],1%[11.4 µM],-6%[11.4 µM],0%[11.5 µM],x
c1ccc(OCc2nc3ccccc3[nH]2)cc1,-2%,25µM*,-7%,-2%,x
O=C(Nc1cccc(-c2cnc3ccccc3n2)c1)c1ccco1,0%,-10%,32µM*,-3%,u
Cc1ccc(O)c(-c2cc3ccccc3[nH]2)c1,-3%,-26%,2.5µM*,-3%,x
CCOc1ccc2noc3c2c1C(=O)c1ccccc1-3,u,-3%,i,x,x
NS(=O)(=O)c1ccc(N=Nc2ccc(O)c(C(=O)O)c2)cc1,-2%[11.5 µM],-1%[11.4 µM],0%[11.4 µM],-3%[11.5 µM],x
CCOC(=O)C1=C(CN2CCC(C)CC2)NC(=O)NC1c1ccc(Cl)cc1 (centres undefined),1%,2%,16µM*,-2%,>57
CCC/C=C(\CCC)C(NS(=O)(=O)c1ccc(C(F)(F)F)cc1)c1ccc(-c2ccccc2)cc1 (centres undefined),0%,x,166%,1%,x
CCOc1ccc(C(C)=O)cc1N1C(=O)C2C3C=CC(O3)C2C1=O (centres undefined),1%,-8%,7%,1%,>57
CCOC(=O)c1c(C)oc2ccc(NS(=O)(=O)c3ccc4c5c(cccc35)C(=O)N4)cc12,-17%,0%,7.9µM*,-16%,>57
